The record followed here is PMC12136788.

First the molecules themselves.
T1: UNK ZnF1-3 (human, UniProt Q9C0B0 31-174)
T1 sequence: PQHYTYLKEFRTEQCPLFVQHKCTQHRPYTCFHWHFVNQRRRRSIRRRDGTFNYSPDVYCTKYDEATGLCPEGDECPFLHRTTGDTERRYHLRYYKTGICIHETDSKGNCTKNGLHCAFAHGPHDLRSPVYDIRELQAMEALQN

B1: chr7:54825262:54825263:-_ENSG00000132432_ENST00000352861|hu_hu|hu_hu_hu_mus_False|48_98 (ssRNA)
RNA: GGGAGUUCUACAGUCCGACGAUCCUGCCGGCUGGGCACAAACUGCAGCAUUACCUGAUCCAUGUUUGUUGGAUGGCGGAUUGAGAGUGCCAGGGACCGUAGCUCAGGAGAGAACCGAGCCCAACGGAACCGGAAGCUGGCAACCAACAGAGGAUUGAGCAUCA
B2: chr3:95023916:95023917:-_ENSMUSG00000053192_ENSMUST00000065482|mus_mus|motif|central (ssRNA)
RNA: GGGAGUUCUACAGUCCGACGAUCUAAAUAAAUAAAUAAAUAAAUAUAGAUAGAUAAAUAAGUACGUACAUACAUACAAACCGGCAAUUCAAUUGGCAGAUUCAUCAGCACCACCAGCACAAUAGAGGGAAGAGAACAAGAUUACAACAGAGGAUUGAGCAUCA
B3: chr3:148802587:148802588:-_ENSG00000071794_ENST00000310053|hu_mus|hu_hu_hu_mus_False|28_38 (ssRNA)
RNA: GGGAGUUCUACAGUCCGACGAUCUCCAACAACUUGUCCUCUCAUAGUUCCAAAUAAAACCAAAUCUUGCUCUUCAUCACUCGUUAGGAAGUCAUCUGGAGGGAUAACAUCUUGGAAUUCAAAAUGUGGCAAGAAAGUUGAGUACAACAGAGGAUUGAGCAUCA
B4: chr1:34870196:34870197:-_ENSMUSG00000037503_ENSMUST00000047534|mus_hu|motif|central (ssRNA)
RNA: GGGAGUUCUACAGUCCGACGAUCAUCUGAGCUCAUCUCAUCAGAUUGCAUAAAAAAUUAAAAUAGUAUCAAUUGACACCGGACUGAACUGGCUCAGGAUGGAAAUUCCAUUCCUUGGCAUGGAUACGUAAGUUCAAUGCAGAGCAACAGAGGAUUGAGCAUCA
B5: chr17:64801638:64801639:+_ENSG00000154229_ENST00000413366|hu_mus|hu_hu_hu_mus_False|78_78 (ssRNA)
RNA: GGGAGUUCUACAGUCCGACGAUCUAUAUAUAUAUAUACAUAUGUACACAUAUAUAGUAAGAGCCUAGUUAAACGUGUAAAGUAGCCAUUCAUUUUUAAAAUUACAUCUACAUUAAAAAAUUAAUAUAUCUGAUAGAGUGCCAGCAACAGAGGAUUGAGCAUCA
B6: chr3:95023916:95023917:-_ENSMUSG00000053192_ENSMUST00000065482|mus_mus|FALSE|FALSE (ssRNA)
RNA: B2 RNA with G82U, G83A

Substitutions are numbered along the chain they refer to. The full ranking holds about 24,000 sequences; the median of “enrichment r” is about 0.99, and the highest 2% start at about 3.7. Many of the other results were omitted from the sample, so the highest values are more common in it than they were.

This test concerns the target T1, UNK ZnF1-3. The test can be described thus: nsRBNS (natural sequence RNA bind-n-seq); RBNS binding buffer (assumed for nsRBNS): 25 mM Tris pH 7.5, 150 mM KCl, 3 mM MgCl2, 0.01% Triton X-100, 500 ug/ml BSA, 20 U/ml SUPERase-In, 4 C; UNK is unkempt and MSI1 is Musashi-1; names of the RNAs are library labels; protein concentration not given here; high values mean tight binding.
Consider B1, for which the binding signal came to 1.44 enrichment R.
The value for B2 was 19.9 enrichment R; that for B3 was 1.19 enrichment R.
For the molecule B4, the binding signal turned out to be 1.43 enrichment R.
The molecule B5 came in with a binding signal of 1.53 enrichment R.
The value for B6 was 7.35 enrichment R.
